# About 3,000 (1%) of roughly 290,000 compounds were called active. No stated cut-off is given here; in the data, active means inhibition mostly above about 36% (no sharp cut-off); inactive means mostly below about 34%. Many of the other results were omitted from the sample, so actives are more common in it than they were.
# Experiment: inhibition of NOD1-driven NF-kB reporter – cell-based, luminescence, uHTS, primary screen (AID 1578);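 further: HEK-293T reporter cells stimulated with the NOD1 agonist gamma-tri-DAP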
# Conditions: NOD1-driven NF-kB luciferase reporter cells, at 4 µM, active compounds read high
row,Structure (SMILES),inhibition
1,C/C(CC(=O)NC(C)(C)C)=N\NC(=O)COc1ccc(C)cc1Br,-14% (inactive)
2,O=C(NNC1=C(C(=O)C(F)(F)F)CCC1)c1ccc(Cl)cc1,19.2% (inactive)
3,O=C(Nc1cccc(-c2nnc(-c3ccccc3)o2)c1)C1CCCCC1,30.6% (active)
4,COc1cccc(C(=O)NCCCNC(=O)c2cccc(OC)c2)c1,-4.9% (inactive)
5,COc1ccc(C(=O)O/N=C(\N)c2ccccn2)cc1,84.1% (active)
6,N#CCn1cnc2sc(-c3ccccc3)cc2c1=O,-27.8% (inactive)
7,Cc1ccc2[nH]c3c(N4CCN(Cc5ccc6c(c5)OCO6)CC4)ncnc3c2c1,73.7% (inactive)
8,Cc1ccc(C)c(N2CCN(C(=O)c3ccc4nc(-c5ccco5)c(-c5ccco5)nc4c3)CC2)c1,-1.9% (inactive)
9,Cc1cc(C)n(C(=O)/C(C#N)=N\Nc2ccccc2[N+](=O)[O-])n1,-30.2% (inactive)
10,CCc1ccc(OCc2nnc(SCCN3CCOCC3)n2CC)cc1,-13.7% (inactive)
11,O=C(NCc1cccnc1)C1CCCN(S(=O)(=O)c2ccccc2)C1 (configuration not stated),-13.3% (inactive)
12,COc1ccc2[nH]c(C(=O)Nc3ncc(C)cc3Br)cc2c1,1.8% (inactive)
13,CC(Sc1nnc(CC(=O)Nc2ccccc2F)n1C)C(=O)Nc1nccs1 (configuration not stated),-32.4% (inactive)
14,c1ccc2c(c1)CCN(c1ncnc3nc[nH]c13)C2,-40.8% (inactive)
15,Cc1ccc(C(NC(=O)N2CCCCC2)=C(Cl)Cl)cc1F,74% (active)
16,Cc1cc(C(=O)CSc2nc(N)cc(=O)[nH]2)c(C)n1-c1ccc(OC(F)F)cc1,45.3% (active)
17,COc1ccc(N2CC(C(=O)Nc3nnc(SCc4cccnc4)s3)CC2=O)cc1 (configuration not stated),-15.4% (inactive)
18,Cc1ccccc1C(=O)Nc1ccccc1,-15.4% (inactive)
19,CCOc1ccc(-n2c(-c3ccccc3)nnc2-c2ccccc2)cc1,8.2% (inactive)
20,CCOc1cc(/C=C2/NC(=S)NC2=O)ccc1OCc1ccc([N+](=O)[O-])cc1,-30% (inactive)
21,CCOC(=O)CNc1cccc(C(F)(F)F)c1,-35.5% (inactive)
22,Oc1cccc(/C=N/Nc2cccc3cccnc23)c1,-66.8% (inactive)
23,Cc1cnc(NC(=O)c2c(-c3ccccc3)noc2C)s1,2.4% (inactive)
24,CN(C)c1ccc(/C=C/c2cccc[n+]2[O-])cc1,2.7% (inactive)
25,Fc1ccc(N=c2ssnc2Cl)c(F)c1,-14.2% (inactive)
26,O=c1c2ccccc2cnn1-c1ccc(Cl)cc1,-102% (inactive)
27,O=C(O)c1ccc(-c2ccc(-c3ccccc3)cc2)s1,93.5% (active)

# From PubChem BioAssay AID1578 (Sanford-Burnham Center for Chemical Genomics, 2009)
